# The list is not random: actives were taken first. Their share in the collection is about 2.6%.
# NFkB binder: NF-kappa-B p105 (human) binding | Small molecule microarray, anti-His fluorescence binding | P19838 | calls only | 17,000 tested, 1.3% active;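 active = spot fluorescence over background significantly raised, with a chance value under 7% in all four replicate spots of the compound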;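 also: probe protein is his-tagged human p50 processed subunit at 1 µg/ml; raw spot fluorescence signals with no normalization applied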
# mut p53 react: restores mutant p53 pathway signaling in SW480 cells. AID 624151. SW480 PUMA-promoter luciferase, p53 mutant reactivation. 28,000 tested, 1.5% active. activation, % at 9.98 µM; in the data active = activation above about 52%
# c-Myc SMM: binders of human c-Myc. small molecule microarray, His-c-Myc binding, anti-His fluorescence. calls only. P01106. 17,000 tested, 1.5% active;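 active = spot fluorescence over background with P-value below 7% in all four replicate spots, showing protein binding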;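 also: score is binary with 100 for all four spots passing and 0 otherwise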
# Target sequence (P01106 whole entry, looked up): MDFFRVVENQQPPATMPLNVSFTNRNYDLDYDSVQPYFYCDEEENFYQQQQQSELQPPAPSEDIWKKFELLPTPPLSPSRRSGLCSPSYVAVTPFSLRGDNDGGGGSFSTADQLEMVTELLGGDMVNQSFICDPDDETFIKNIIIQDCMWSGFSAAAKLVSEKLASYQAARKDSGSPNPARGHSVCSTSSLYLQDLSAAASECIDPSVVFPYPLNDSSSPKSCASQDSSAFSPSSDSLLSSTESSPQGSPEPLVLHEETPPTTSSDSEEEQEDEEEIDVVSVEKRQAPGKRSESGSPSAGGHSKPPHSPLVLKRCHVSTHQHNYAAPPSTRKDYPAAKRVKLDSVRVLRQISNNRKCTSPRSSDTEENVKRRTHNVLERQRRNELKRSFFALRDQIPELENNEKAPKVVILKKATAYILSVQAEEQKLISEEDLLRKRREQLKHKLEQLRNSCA
# STAT3 SMM: STAT3 (human) binding. P40763. Small molecule microarray, His-STAT3 binding, anti-His fluorescence. calls only. 17,000 tested, 0.2% active;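 active = compounds whose four printed spots each show fluorescence over background unusually high for their array block, chance value under 7%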
# p53 mut binder: binders of human mutant p53; small molecule microarray binding, anti-GST fluorescence; calls only; 17,000 tested, 0.4% active; AID 624136;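 active = compounds whose four printed spots each glow above background more than chance allows, each with a p-value under 7%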
# An asterisk follows results filed as active; i = inactive; / = no result given; + = active, no number.
SMILES,NFkB binder,mut p53 react,c-Myc SMM,STAT3 SMM,p53 mut binder
COc1ccccc1NC(=O)COc1ccc(Br)cc1CO,/,37,/,/,/
Cc1ccc(NC(=O)COc2ccc(Br)cc2CO)cc1,/,68*,/,/,/
CC(C)NC(=O)Nc1cccc2c1O[C@@H](CN(C)Cc1ccc(C(F)(F)F)cc1)[C@H](C)CN([C@@H](C)CO)C2=O,+,-12,+,i,i
CC(C)(Oc1ccc(Cl)cc1)C(=O)NCc1ccco1,/,3,/,/,/
Cc1noc(C)c1S(=O)(=O)N(C)C[C@H]1OCCCC[C@H](C)Oc2ccc(N(C)C)cc2C(=O)N([C@@H](C)CO)C[C@@H]1C,i,4,i,i,+
Cc1cc(C)c(S(=O)(=O)NCC(=O)O)c(C)c1,i,-9,+,i,i
COCCNC(=O)c1ccccc1-c1nc(-c2ccc(Cl)cc2)no1,/,59*,/,/,/
COc1ccc(CCNC(=S)Nc2ccc(-c3nc4ccc(C)cc4s3)cc2)cc1OC,i,3,i,i,i
Cc1cc(Cc2c(O)nc(SCc3ccccc3)[nH]c2=O)ccc1OC(C)C,/,6,/,/,/
Cc1ccnc(NS(=O)(=O)c2ccc(NC(=O)C34CCC5CC(CC(C5)C3)C4)cc2)n1,i,-1,i,i,i
Cc1ccc2c(c1)c1nnc(SCCN3CCOCC3)nc1n2Cc1ccccc1,/,3,/,/,/
Cc1ccc2nc(-c3ccc(NC(=O)C(C)Oc4ccc5c(C)cc(=O)oc5c4)cc3)sc2c1 (centres undefined),/,77*,/,/,/
CC(C)(C)c1ccc(S(=O)(=O)NCCC(=O)O)cc1,/,-5,/,/,/
COc1ccc(/C=C/c2cc(O)cc(O[C@@H]3O[C@H](CO)[C@@H](O)[C@H](O)[C@H]3O)c2)cc1,i,64*,i,i,i
O=C(Nc1cccnc1)c1nc2ncccn2n1,/,-1,/,/,/
CC(C)NC(=O)Nc1ccc2c(c1)C(=O)N([C@@H](C)CO)C[C@@H](C)[C@H](CN(C)Cc1ccccc1)OCCCC[C@@H](C)O2,i,5,i,i,i
Cc1noc(C)c1S(=O)(=O)N(C)C[C@@H]1OCCCC[C@@H](C)Oc2ccc(N(C)C)cc2C(=O)N([C@H](C)CO)C[C@H]1C,+,-4,+,i,i
CCOC(=O)c1c(SC)nc2c(C(F)(F)F)cccc2c1N1CCCC1,/,-20,/,/,/
CC(=O)c1c(O)cc(O[C@@H]2O[C@H](CO)[C@@H](O)[C@H](O)[C@H]2O)cc1O,i,18,i,i,i
O=C(COc1ccc([N+](=O)[O-])cc1)Nc1cccc(-c2nc3cc(Cl)ccc3o2)c1,/,60*,/,/,/
CCCCCCCCCCCCC/C=C/C(O)C(CO)NC(C)=O (centres undefined),i,-2,i,i,i
Cc1ccc(OCC(=O)Nc2cccc(-c3nnc(-c4ccccc4)o3)c2)cc1,/,119*,/,/,/
Cc1nn(CC(=O)Nc2ccc3c(c2)nc(CN2CCCC2)n3C)c(=O)c2ccccc12,i,11,+,i,+
Cc1cc2nc(-c3ccc(C)c(NC(=O)COc4ccc([N+](=O)[O-])cc4)c3)oc2cc1C,/,66*,/,/,/
OC1c2ccccc2-c2c3c(cc4c2C1NCC4)OCO3 (centres undefined),+,13,+,i,i
SMILES,NFkB binder,mut p53 react,c-Myc SMM,STAT3 SMM,p53 mut binder
Cc1cc(OCC(=O)Nc2ncn[nH]2)ccc1Cl,i,78*,i,i,i
Cc1cc(=O)[nH]c(SCC(=O)Nc2cc([N+](=O)[O-])ccc2C)n1,/,-3,/,/,/
CC(=O)Nc1ccc(OCC(=O)Nc2ccc(Cl)c(Cl)c2)cc1,/,65*,/,/,/
NC(=O)CCCc1c[nH]c2ccccc12,/,79*,/,/,/
Brc1ccc(-c2cnc3ccccc3n2)s1,/,74*,/,/,/
COc1ccc2c(c1)c(=O)oc1c(C)c(OCC(=O)NCC3CCCO3)ccc12 (centres undefined),i,52*,i,i,i
C[C@H](CO)N1C[C@H](C)[C@H](CN(C)C(=O)NC2CCCCC2)Oc2c(NC(=O)Nc3ccc(F)cc3)cccc2C1=O,i,-26,i,i,i
CC(C)(C)C(=O)CSc1ncnc2sc3c(c12)CCCC3,/,71*,/,/,/
CCc1c(O)nc(SCC(=O)N(c2ccccc2)c2ccccc2)[nH]c1=O,i,-4,i,i,i
Cc1cc(OCC(=O)Nc2ncn[nH]2)c(C)cc1Br,/,57*,/,/,/
CC(C)NC(=O)Nc1ccc2c(c1)C(=O)N([C@H](C)CO)C[C@H](C)[C@@H](CN(C)Cc1ccccc1)OCCCC[C@H](C)O2,+,-1,i,i,i
CCOc1ccc(C(=O)NCc2nc(-c3ccccc3)no2)cc1,/,-3,/,/,/
COc1ccc(CCC(=O)c2ccc(OC)cc2O)cc1,i,59*,i,i,i
Clc1ccc(SCc2csc(-c3ccsc3)n2)cc1,/,61*,/,/,/
Cc1ccc2cc(S(=O)(=O)NCCC(=O)O)ccc2c1,i,12,+,i,i
O=C(c1cccs1)n1nc(-c2ccc(Cl)cc2)nc1NCc1ccco1,/,102*,/,/,/
C[C@H](CO)N1C[C@H](C)[C@H](CN(C)C(=O)Nc2ccc3c(c2)OCO3)Oc2c(NC(=O)Nc3ccc4c(c3)OCO4)cccc2C1=O,/,-2,/,/,/
COc1cccc2cc(C(=O)NCc3ccccn3)c(=O)oc12,i,84*,i,i,i
O=C(COc1ccc(CO)cc1)Nc1ccccc1,i,66*,i,i,i
CC(C)NC(=O)N(C)C[C@H]1OCCCC[C@H](C)Oc2ccc(N(C)C)cc2C(=O)N([C@H](C)CO)C[C@H]1C,i,0,i,i,i
O=C(O)CCNC(=O)c1ccc(C#CC2(O)CCCCC2)cc1,i,-14,i,i,i
C[C@H](CO)N1C[C@H](C)[C@@H](CN(C)Cc2ccc(Cl)c(Cl)c2)Oc2c(NC(=O)C3CCOCC3)cccc2C1=O,i,-12,i,i,i
COc1ccc(S(=O)(=O)N(C)C[C@@H]2Oc3c(NC(=O)c4cc(C)nn4C)cccc3C(=O)N([C@H](C)CO)C[C@H]2C)cc1,i,0,i,i,i
C[C@@H]1CCCCO[C@H](CN(C)CC2CC2)[C@@H](C)CN([C@H](C)CO)C(=O)c2cc(NC(=O)Nc3cccc4ccccc34)ccc2O1,i,/,i,i,i
Cc1ccc(N(C(C)C(=O)NC2CC2)S(C)(=O)=O)cc1 (centres undefined),i,6,i,i,i

# Screens (PubChem)
